From the supplement of paper PMC9023506
Counter-ions that a name gives are not always drawn.

Each molecule was assayed on Danio rerio larvae (5 dpf) (assay: optomotor response to blue moving lines, difference vs DMSO (percentage points (treated minus DMSO)); higher = more of the behaviour than the DMSO vehicle control). Conditions: 10 µM; exposure time: 3 h pre-incubation + 3 h imaging.
Procedure: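 5-dpf wild-type zebrafish larvae were imaged in 96-well plates. They were treated with 190 Tocris FDA-approved drugs at 10 µM (1 µl/ml DMSO) for 3 h before and 3 h during imaging at 28.5 °C, 48 larvae per drug. Automated image analysis gave % time moving and optomotor responses. Values are drug group mean minus DMSO vehicle mean (n=844), in percentage points, for 10 behaviours.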

Row | Compound | optomotor response to blue moving lines
1 | Nc1nc2c(ncn2COCCO)c(=O)[nH]1 [Acyclovir] | 10.2
2 | NS(=O)(=O)c1cc(C(=O)O)c(NCc2ccco2)cc1Cl [Furosemide] | 6.22
3 | CCC(=O)O[C@]1(C(=O)SCF)[C@H](C)C[C@H]2[C@@H]3C[C@H](F)C4=CC(=O)C=C[C@]4(C)[C@@]3(F)[C@@H](O)C[C@@]21C [Fluticasone propionate] | -10.1
4 | CCC(C)(C)C(=O)O[C@H]1C[C@@H](C)C=C2C=C[C@H](C)[C@H](CC[C@@H]3C[C@@H](O)CC(=O)O3)[C@H]21 [Simvastatin] | -4.79
5 | COCCc1ccc(OCC(O)CNC(C)C)cc1 (stereo not given) [Metoprolol tartrate] | 10.9
6 | CNC(=O)c1ccccc1Sc1ccc2c(/C=C/c3ccccn3)n[nH]c2c1 [Axitinib] | 13.5
7 | Nc1nc(NC2CC2)c2ncn([C@H]3C=C[C@@H](CO)C3)c2n1 [Abacavir hemisulfate] | 2.71
8 | CCCc1nc2c(C)cc(-c3nc4ccccc4n3C)cc2n1Cc1ccc(-c2ccccc2C(=O)O)cc1 [Telmisartan] | 8.47
9 | CC(C)(C(=O)c1cccnc1)c1cccnc1 [Metyrapone] | -8.19
10 | COc1c(C)c2c(c(O)c1C/C=C(\C)CCC(=O)O)C(=O)OC2 [Mycophenolic acid] | 7
11 | O=c1[nH]c(=O)n([C@H]2C[C@H](O)[C@@H](CO)O2)cc1C(F)(F)F [Trifluorothymidine] | 6.73
12 | Nc1ccn([C@@H]2O[C@H](CO)[C@@H](O)C2(F)F)c(=O)n1 [Gemcitabine hydrochloride] | 3.79
13 | CC(C)COCC(CN(Cc1ccccc1)c1ccccc1)N1CCCC1 (stereo not given) [Bepridil hydrochloride] | 7.44
14 | CC(CCc1ccc(O)cc1)NCCc1ccc(O)c(O)c1 (stereo not given) [Dobutamine hydrochloride] | -11.2
15 | CNCc1ccc(-c2[nH]c3cc(F)cc4c3c2CCNC4=O)cc1 [Rucaparib camsylate] | 10.7
16 | OCCN1C[C@H](O)[C@@H](O)[C@H](O)[C@H]1CO [Miglitol] | 5.95
17 | COc1cc([C@@H]2c3cc4c(cc3[C@@H](O[C@@H]3O[C@@H]5CO[C@@H](C)O[C@H]5[C@H](O)[C@H]3O)[C@H]3COC(=O)[C@H]23)OCO4)cc(OC)c1O [Etoposide] | 6.33
18 | CCCCc1nc(Cl)c(CO)n1Cc1ccc(-c2ccccc2-c2nnn[nH]2)cc1 [Losartan potassium] | -6.92
19 | CN1CCC[C@@H]1Cc1c[nH]c2ccc(CCS(=O)(=O)c3ccccc3)cc12 [Eletriptan hydrobromide] | 5.86
20 | COc1cc(Nc2c(C#N)cnc3cc(OCCCN4CCN(C)CC4)c(OC)cc23)c(Cl)cc1Cl [Bosutinib] | -9.89

Row | Compound | optomotor response to blue moving lines
21 | CC(C)(C(=O)O)c1ccc(C(O)CCCN2CCC(C(O)(c3ccccc3)c3ccccc3)CC2)cc1 (stereo not given) [Fexofenadine hydrochloride] | 4.47
22 | CN1CC2c3ccccc3Oc3ccc(Cl)cc3C2C1 (stereo not given) [Asenapine maleate] | -10
23 | COc1ccc([C@@H]2Sc3ccccc3N(CCN(C)C)C(=O)[C@@H]2OC(C)=O)cc1 [Diltiazem hydrochloride] | -5.83
24 | OC(CNCC(O)C1CCc2cc(F)ccc2O1)C1CCc2cc(F)ccc2O1 (stereo not given) [Nebivolol hydrochloride] | -16.6
25 | CCCN(CCC)S(=O)(=O)c1ccc(C(=O)O)cc1 [Probenecid] | 2.07
26 | Cc1cccc(CN2CCN(C(c3ccccc3)c3ccc(Cl)cc3)CC2)c1 (stereo not given) [Meclizine dihydrochloride] | -6.39
27 | O=C(O)CCCc1ccccc1 [Sodium 4-Phenylbutyrate] | 3.11
28 | N#Cc1ccc2[nH]cc(CCCCN3CCN(c4ccc5oc(C(N)=O)cc5c4)CC3)c2c1 [Vilazodone hydrochloride] | -5.66
29 | CCOc1nc2cccc(C(=O)O)c2n1Cc1ccc(-c2ccccc2-c2nnn[nH]2)cc1 [Candesartan] | 9.66
30 | CCCc1nc(C(C)(C)O)c(C(=O)O)n1Cc1ccc(-c2ccccc2-c2nnn[nH]2)cc1 [Olmesartan] | 3.07
31 | COc1ccc(C[C@@H](C)NC[C@H](O)c2ccc(O)c(NC=O)c2)cc1 [Arformoterol tartrate] | -4.26
32 | CCCCC(=O)N(Cc1ccc(-c2ccccc2-c2nnn[nH]2)cc1)[C@H](C(=O)O)C(C)C [Valsartan] | 6.89
33 | Clc1ccccc1C(c1ccccc1)(c1ccccc1)n1ccnc1 [Clotrimazole] | 14.5
34 | CC(C)OC(=O)C(C)(C)Oc1ccc(C(=O)c2ccc(Cl)cc2)cc1 [Fenofibrate] | 12.7
35 | Cc1nnc(C(C)C)n1C1C[C@H]2CC[C@@H](C1)N2CC[C@H](NC(=O)C1CCC(F)(F)CC1)c1ccccc1 (stereo in doubt) [Maraviroc] | -0.85
36 | Cc1nc(Nc2ncc(C(=O)Nc3c(C)cccc3Cl)s2)cc(N2CCN(CCO)CC2)n1 [Dasatinib] | -13.1
37 | C[C@H]1C[C@@H]2[C@H]([C@@H](O)C[C@@]3(C)[C@H]2CC[C@]3(O)C(=O)CO)[C@@]2(C)C=CC(=O)C=C12 [Methylprednisolone] | 10.6
38 | COc1c(C)c2c(c(O)c1C/C=C(\C)CCC(=O)OCCN1CCOCC1)C(=O)OC2 [Mycophenolate mofetil] | 16.8
39 | CC(C)c1nc(N(C)S(C)(=O)=O)nc(-c2ccc(F)cc2)c1/C=C/[C@@H](O)C[C@@H](O)CC(=O)O [Rosuvastatin calcium] | 10.7
40 | C[C@]12CCC(=O)C=C1CC[C@@H]1[C@@H]2[C@@H](O)C[C@@]2(C)[C@H]1CC[C@]2(O)C(=O)CO [Hydrocortisone] | 8.43
